Consider 13 compounds from PubChem BioAssay (NCI).

This experiment relates to HL-60(TB) leukemia. The experiment in a line: NCI-60 one-dose screen, 48 h (100 = growth as untreated, 0 = no growth, -100 = all killed). The settings on record: 10 µM unless noted.

About 83,000 compounds went through this panel and 20% of them were active in at least one assay; those are over-represented in the sample as a whole.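 Cells were grown in 96-well plates and exposed to the test compound at a single concentration for 48 hours; results are reported as percent growth, with values below 10 considered active.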 Values without a mark were called inactive. The source made the active and inactive calls.

Take `CS(=O)(=O)c1ccc(-c2nc3ccccc3n2CC(=O)N/N=C/c2ccccc2)cc1`: the growth is 141%.

In the case of `CNCCCNCCCN1C(=O)c2ccc3c4c(ccc(c24)C1=O)C(=O)N(CCCNCc1ccccc1OC)C3=O`, the growth is -38.1% (active).

As to `O=C(/C=C/c1cccc(Cl)c1)c1cccc(OCCCCOc2cccc(C(=O)/C=C/c3cccc(Cl)c3)c2)c1`, the growth was 84.6%.

Consider `NC(=S)Nc1cccc(O)c1`, for which the growth was 98.6%.

As for `C#CCNC(=O)CC[C@@H](C)[C@H]1CC[C@H]2[C@@H]3CC[C@@H]4CC(=O)CC[C@]4(C)[C@H]3CC[C@]12C`, the growth was -30% [100 µM] (active).

Regarding `CCOc1ccc(C(=O)O)cc1`, the growth was 103%.

Take `COC(=O)C1(C)CCC[C@]2(C)[C@H]3C[C@H]4C(C(C)C)=C[C@]3(CC[C@@H]12)[C@H]1[C@@H]4[C@@H](OCC#CCN2CCOCC2)CC[C@@H]1OCC#CCN1CCOCC1` (stereo partly drawn): the growth is 88.7%.

Turning to `CCCCCCCCCCNC(=O)CCl`, the growth is 95.8%.

On to `C/C=C(\C)C(C(=O)NC1CCCCC1)N(C(=O)C1CCc2cc(F)ccc2O1)c1ccc([N+](=O)[O-])cc1` (stereo not drawn), for which the growth was 82.4%.

As to `CCCCn1cnc2c(SCc3ccc([N+](=O)[O-])cc3)nc(N)nc21`, the growth is -42.6% (active).

Turning to `CCC(C)Oc1cc(/C=N/NC(=O)c2cnn3c2NC(c2ccccc2)C3)ccc1OC` (stereo not drawn), the growth was 32.2%.

For the compound `CN1c2ccccc2S(=O)(=O)n2c(SCC(=O)Nc3nc4ccc(F)cc4s3)nnc21`, the growth is 105%.

As to `COCC[C@H]1CCC/C=C/[C@@H]2C[C@H](O)C[C@H]2[C@H](O)/C=C/C(=O)O1`, the growth was 3.25% (active).
